Screening results: PubChem, National Center for Advancing Translational Sciences (NCATS)
Compounds with a hit are over-represented: about 2.8% of the library has one in this group of screens.
DRD3 antagonist – D3 dopamine receptor (human) antagonism; hit rate 2.5% among 360,000; max response, negative = inhibition, %; P35462; D3R cells, DiscoveRx beta-arrestin luminescence, antagonist mode; stronger effect = lower value; AID 652054; in the data active = max response below about -50%; inconclusive = no clear call, values can overlap the other calls
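Cells expressing the human receptor were seeded at 1500 cells/well, incubated overnight at 37 degrees C in 5% CO2, then exposed to library compounds with dopamine controls for 90 minutes at 37 degrees C before luminescent detection.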
D3 ag – agonists of human D3 dopamine receptor; AID 652048; P35462; hit rate 0.58% among 410,000; D3R DiscoveRx beta-arrestin cells, luminescence, 90 min; max activation, %; in the data active = max activation above about 30%
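Agonist-mode cell screen: cells plated at 1500/well and incubated overnight at 37 °C, then exposed to library compounds for 90 min at 37 °C. Detection reagent was added for 30–60 min at room temperature, and luminescence was read.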
CBFb-RUNX1 inh – CBF-beta/RUNX1 interaction disruption | Q01196+Q13951 | AlphaScreen CBFb-His/RUNX1-biotin binding, biochemical | Potency, µM (top dose mostly 59.8 µM), actives largely listed as inhibitors | 230,000 tested, under 10 active | AID 1477
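Inhibition was taken as any reduction in AlphaScreen signal from the CBF-beta–RUNX1 pair (His and biotin tags, 30 nM each), measured after compound (15 min) and bead (90 min) incubations at room temperature.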
a7 integrin act – activates integrin-mediated alleviation for muscular dystrophy. alpha7betagal myoblasts, beta-gal FDG fluorescence, 48 h. Potency, µM (highest dose often 38.3 µM), hits mostly activators. hit rate 0.064% among 350,000. AID 624291; note: nearly all actives have a fitted effect of over 60% in size
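Alpha7betagal+/- myoblasts (passage 13) were plated 16-24 hr, then exposed to compounds (1:260 dilution of DMSO stock) for 48 hours at 37C. After MPER lysis, β-galactosidase reporter activity was read as FDG fluorescence (ex 480/em 540) after 30 minutes.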
PTHR1 ag – agonists of human PTHR1 parathyroid hormone receptor. Q03431. HEK293 GP2 PTHR1 cells, GloSensor cAMP luminescence, 1 h. Potency, µM (series often up to 115 µM), usual class: activators. hit rate 0.075% among 410,000. AID 743266; note: nearly all actives have a fitted effect of over 55% in size
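HEK-293-derived GP2 cells expressing PTHR1 and a GloSensor cAMP reporter, 3,000/well, plated overnight, given luciferin plus IBMX (each 0.5 mM as added) for 1 h at 37 °C, then compound for 1 h at 37 °C. Luminescence was read after 15 min at room temperature.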
MBNL1 CUG block – blocks human MBNL1 binding to CUG repeat RNA; Q9NR56; TR-FRET MBNL1-His/biotin-(CUG)12 binding, 665/545 ratio; Potency, µM (titrated, usually from 57.5 µM), actives largely listed as inhibitors; hit rate 0.036% among 280,000; AID 2675; active = well fitted inhibition curve with a large enough effect in the signal ratio, with a control signal flat, not every such curve was filed as active; inconclusive = small, poorly fitted or top-dose-only effect, or effect the other way, or a change in a side signal; inactive = no such curve, though single readings can be large or run the other way; the % refers to the signal ratio
Target sequence (Q9NR56 whole entry, looked up): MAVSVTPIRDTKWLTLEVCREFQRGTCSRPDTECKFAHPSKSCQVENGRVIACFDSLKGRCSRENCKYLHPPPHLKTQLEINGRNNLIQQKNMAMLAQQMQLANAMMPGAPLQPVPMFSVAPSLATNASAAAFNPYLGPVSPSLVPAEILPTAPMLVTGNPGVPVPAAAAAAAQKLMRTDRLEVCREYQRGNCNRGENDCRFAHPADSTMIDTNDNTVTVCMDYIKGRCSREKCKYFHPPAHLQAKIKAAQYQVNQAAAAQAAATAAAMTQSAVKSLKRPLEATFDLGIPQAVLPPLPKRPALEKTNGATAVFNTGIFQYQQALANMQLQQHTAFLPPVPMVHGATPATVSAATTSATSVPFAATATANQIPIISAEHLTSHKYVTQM
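Ratiometric TR-FRET (665 over 545 nm, excitation 340 nm) tracks disruption of MBNL1-His/biotin-(CUG)12 complex after 60 min at room temperature, with compounds at 92 nM to 58 uM final.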
A number is an active result; n = inactive; u = inconclusive; x = no result shown; [ ] = dose if it differs, or a comment. Unless noted, calls come from the whole dose curve; as a rule, active = well fitted curve in the direction sought with a large enough effect; inconclusive = small, poorly fitted or top-dose-only effect, or another doubt; inactive = no such curve, though single readings can be large; an effect the other way counts as inactive or inconclusive.

SMILES	DRD3 antagonist	D3 ag	CBFb-RUNX1 inh	a7 integrin act	PTHR1 ag	MBNL1 CUG block
CCc1nnc(NS(=O)(=O)c2ccc(NC(=S)NC(=O)/C=C/c3ccccc3)cc2)s1	-68	n	u	n	n	n
CCN(Cc1ccccc1)Cc1cc(OC)cc(OC)c1	-56	n	n	n	n	n
CCN(CC)CCCNc1oc(-c2ccccc2[N+](=O)[O-])nc1C#N	-56.1	n	n	n	n	x
Fc1ccc(CNC(=S)Nc2ccccc2Cl)cc1	n	n	n	n	n	n
COc1cc(C(=O)NC(=S)Nc2ccc3[nH]c(=O)[nH]c3c2)cc(OC)c1OC	n	n	x	n	n	n
CN(C)CCN1CCN(C2CN(Cc3cn(Cc4cccc(C(F)(F)F)c4)nn3)S(=O)(=O)C2)CC1 (stereo not drawn)	-72	n	x	x	n	x
C=CCc1ccccc1OCC(=O)O	n	n	n	n	n	n
O=C(/C=C\c1ccccc1)Oc1cccc2cccnc12	-58.6	n	n	n	u	n
Cc1cc2nc(SCC(=O)N(C)C)c3c(c2cc1C)CCCC3	-50	n	n	n	n	n
CC(=O)c1ccc(NC(=O)COC(=O)c2ccccc2Nc2ccccc2)cc1	-51	n	n	n	n	u
Cc1ccc(S(=O)(=O)Nc2ccc(N3CCN(C)CC3)nc2)cc1	-58.6	n	n	n	n	n
CCN1CCN(CCC2Oc3cc([N+](=O)[O-])ccc3NC2=O)CC1 (stereo not drawn)	n	n	n	n	n	u
O=C(Nc1ccc(N2CCN(C(=O)c3ccccc3)CC2)cc1)c1ccc2c(c1)OCCO2	n	n	x	n	n	n
CCCCOC(=O)Nc1nnc(-c2ccccc2OC)s1	n	n	n	n	n	n
CC1Sc2ccccc2N(CC(=O)N(C(C)C)C(C)C)C1=O (stereo not drawn)	-70	n	n	n	n	n
Cc1c(CN2CCN(c3cccc(C(F)(F)F)c3)CC2)c(=O)n(-c2ccccc2)n1C	-76	n	n	n	n	n
Cc1cc(S(=O)(=O)NCc2ccccc2)ccc1OCC(=O)N1CCCC1	n	n	x	n	n	n
CC(=O)N1CCOc2ccc(S(=O)(=O)NCC3CCC(C(=O)Nc4ncccc4C)CC3)cc21 (stereo not drawn)	n	n	x	n	n	n
O=c1[nH]c(CSc2nnc(NCCCN3CCOCC3)s2)nc2cc(Cl)ccc12	-63	n	n	n	u	n
Cc1ccc(C(O)c2ncc(-c3ccccc3C(F)(F)F)[nH]2)cc1F (stereo not drawn)	n	n	x	x	n	x
S=C1SCN(CCc2ccccc2)CN1CCc1ccccc1	n	n	x	n	n	x
COc1ccc2cc3cc(C(=O)NCCCN4CCC(C)CC4)oc3nc2c1	-58	n	x	n	n	u
COC1=C(Br)C(=O)c2nc(C)ccc2C1=O	-119	n	x	n	n	x
CCN(c1ccccc1)S(=O)(=O)c1ccc(F)cc1	-53	n	n	n	n	n
Cc1ccc(NC(=S)C2=C(O)c3ccccc3N(C)S2(=O)=O)cc1	-73	n	n	n	n	n
O=C(NCCN1CCN(c2ccccc2)CC1)c1ccccc1F	-56	n	x	n	n	n
Cc1cc(C)cc(NC(=O)/C=C/c2ccc([N+](=O)[O-])s2)c1	n	n	n	n	n	n
O=C1c2ccccc2C(=O)C1c1ccc(Cl)cc1	n	n	x	n	n	u
O=C(O)COc1ccc2occ(C(=O)c3ccccc3)c2c1	u	n	n	n	n	u
CCNC(=O)C1=C(O)c2sccc2N(C)S1(=O)=O	n	n	n	n	n	n
